Measured values reported in PubChem BioAssay.
A number with no mark means an inactive call. For some of these results: Results with a measured potency or affinity are listed apart. Active and inactive are the calls of the source. Unless noted, the rule behind the calls is not given here.

Legend:
[1] = antimalarial activity against Dd2 strain (AID 2302;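 active = growth inhibition above 50% at the single 2 µM test dose, taken to imply half-maximal potency below 2 µM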;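 note: 0% = DMSO untreated growth and 100% = chloroquine plus artemisinin killed control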); details: P. falciparum Dd2 in RBCs, LDH growth readout, 72 h; at 2 µM; active compounds read high
[2] = human hepatoma cell viability loss – ATP luminescence, cytotoxicity control for P. falciparum antimalarial project, primary screen (AID 2303;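 active = inhibition above 50%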;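 note: 0% = DMSO wells and 100% = digitonin-killed cells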); details: HepG2 viability, 24-48 h, at 10 µM, active compounds read high
[3] = biological target: L-lactate dehydrogenase (Plasmodium falciparum (isolate CDC / Honduras)) (UniProt Q27743); assay: PfLDH activity inhibition – cell lysate, 3D7 strain, counter-screen for P. falciparum growth inhibition project (AID 2304);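 note: 0% = vehicle and 100% = reference inhibitor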; details: P. falciparum 3D7 crude extract, LDH APAD/NBT absorbance; at 2 µM; active compounds read high
Chain of L-lactate dehydrogenase (Plasmodium falciparum (isolate CDC / Honduras)) (Q27743 whole entry, looked up): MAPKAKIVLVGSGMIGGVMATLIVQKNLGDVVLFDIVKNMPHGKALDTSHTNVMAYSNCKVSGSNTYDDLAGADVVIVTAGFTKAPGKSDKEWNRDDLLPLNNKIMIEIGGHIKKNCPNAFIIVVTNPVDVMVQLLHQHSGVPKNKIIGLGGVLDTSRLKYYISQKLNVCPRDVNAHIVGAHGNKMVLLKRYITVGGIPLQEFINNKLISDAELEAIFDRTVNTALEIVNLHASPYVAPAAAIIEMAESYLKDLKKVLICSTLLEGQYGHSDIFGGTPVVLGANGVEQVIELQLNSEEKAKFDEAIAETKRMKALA

[4] = inhibition of 3D7 malaria parasite growth – strain 3D7 (AID 2306);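 note: 0% = DMSO wells and 100% = chloroquine plus artemisinin control wells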; details: P. falciparum 3D7 erythrocytic growth, LDH absorbance, 72 h; at 2 µM; active compounds read high
[5] = biological target: Calcium-dependent protein kinase 1 (Plasmodium falciparum (isolate 3D7)) (UniProt P62344); assay: PfCDPK1 kinase inhibitors, biochemical, TCAMS library (AID 1159585; cut-off not given, nearly all actives have IC50 up to about 0.98 µM;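 note: inhibitors leave more ATP so luminescence rises with inhibition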); details: recombinant PfCDPK1, Kinase-Glo ATP depletion luminescence
Chain of Calcium-dependent protein kinase 1 (Plasmodium falciparum (isolate 3D7)) (P62344 whole entry, looked up): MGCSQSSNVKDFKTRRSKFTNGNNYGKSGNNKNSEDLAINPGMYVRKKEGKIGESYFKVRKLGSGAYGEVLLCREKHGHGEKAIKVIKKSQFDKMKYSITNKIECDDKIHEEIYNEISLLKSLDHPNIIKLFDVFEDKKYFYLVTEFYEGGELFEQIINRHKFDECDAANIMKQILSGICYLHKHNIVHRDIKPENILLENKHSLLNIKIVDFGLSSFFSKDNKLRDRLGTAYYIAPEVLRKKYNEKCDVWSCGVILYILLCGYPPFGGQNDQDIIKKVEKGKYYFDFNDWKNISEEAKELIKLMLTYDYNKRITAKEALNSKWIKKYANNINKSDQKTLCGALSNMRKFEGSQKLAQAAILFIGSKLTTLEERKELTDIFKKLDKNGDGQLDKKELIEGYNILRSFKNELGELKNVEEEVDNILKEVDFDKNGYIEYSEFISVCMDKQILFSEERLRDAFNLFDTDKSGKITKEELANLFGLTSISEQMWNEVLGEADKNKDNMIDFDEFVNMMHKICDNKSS

[6] = biological target: Plasmodium falciparum protein kinase 6 (PK6, PF3D7_1337100) (UniProt Q8IDW1); assay: PfPK6 kinase inhibitors, biochemical, TCAMS library (AID 1159586); details: recombinant PfPK6, Kinase-Glo ATP depletion luminescence
Chain of Plasmodium falciparum protein kinase 6 (PK6, PF3D7_1337100) (Q8IDW1 1-305): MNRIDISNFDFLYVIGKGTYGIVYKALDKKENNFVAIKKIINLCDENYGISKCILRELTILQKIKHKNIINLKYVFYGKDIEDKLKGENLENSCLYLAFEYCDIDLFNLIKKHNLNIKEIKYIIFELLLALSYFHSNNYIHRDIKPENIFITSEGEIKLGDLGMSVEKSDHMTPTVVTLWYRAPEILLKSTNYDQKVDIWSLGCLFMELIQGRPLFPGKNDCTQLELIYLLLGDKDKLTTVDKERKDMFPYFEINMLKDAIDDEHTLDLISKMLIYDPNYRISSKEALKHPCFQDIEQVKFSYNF

[7] = biological target: Protein kinase 7 (PK7), Plasmodium falciparum 3D7 (PF3D7_0213400) (UniProt Q7YTF7); assay: inhibition of Plasmodium PK7 catalytic activity – biochemical, TCAMS antimalarial set, Kinase-Glo luminescence (AID 1159587); details: recombinant PfPK7, Kinase-Glo ATP depletion luminescence
Chain of Protein kinase 7 (PK7), Plasmodium falciparum 3D7 (PF3D7_0213400) (Q7YTF7 1-343): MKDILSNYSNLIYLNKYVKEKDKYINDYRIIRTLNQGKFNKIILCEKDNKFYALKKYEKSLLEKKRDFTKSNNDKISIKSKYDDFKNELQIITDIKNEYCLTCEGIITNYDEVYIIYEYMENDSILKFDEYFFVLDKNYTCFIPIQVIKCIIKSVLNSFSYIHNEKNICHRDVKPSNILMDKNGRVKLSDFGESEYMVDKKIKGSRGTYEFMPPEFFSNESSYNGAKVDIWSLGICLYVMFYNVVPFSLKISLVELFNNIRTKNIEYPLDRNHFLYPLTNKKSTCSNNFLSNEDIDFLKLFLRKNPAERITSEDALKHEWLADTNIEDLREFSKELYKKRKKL

[8] = biological target: Calcium-dependent protein kinase 4 (Plasmodium falciparum (isolate 3D7)) (UniProt Q8IBS5); assay: PfCDPK4 kinase inhibitors, biochemical, TCAMS library (AID 1159588; cut-off not given, nearly all actives have IC50 up to about 0.91 µM); details: recombinant PfCDPK4, Kinase-Glo ATP depletion luminescence
Chain of Calcium-dependent protein kinase 4 (Plasmodium falciparum (isolate 3D7)) (Q8IBS5 whole entry, looked up): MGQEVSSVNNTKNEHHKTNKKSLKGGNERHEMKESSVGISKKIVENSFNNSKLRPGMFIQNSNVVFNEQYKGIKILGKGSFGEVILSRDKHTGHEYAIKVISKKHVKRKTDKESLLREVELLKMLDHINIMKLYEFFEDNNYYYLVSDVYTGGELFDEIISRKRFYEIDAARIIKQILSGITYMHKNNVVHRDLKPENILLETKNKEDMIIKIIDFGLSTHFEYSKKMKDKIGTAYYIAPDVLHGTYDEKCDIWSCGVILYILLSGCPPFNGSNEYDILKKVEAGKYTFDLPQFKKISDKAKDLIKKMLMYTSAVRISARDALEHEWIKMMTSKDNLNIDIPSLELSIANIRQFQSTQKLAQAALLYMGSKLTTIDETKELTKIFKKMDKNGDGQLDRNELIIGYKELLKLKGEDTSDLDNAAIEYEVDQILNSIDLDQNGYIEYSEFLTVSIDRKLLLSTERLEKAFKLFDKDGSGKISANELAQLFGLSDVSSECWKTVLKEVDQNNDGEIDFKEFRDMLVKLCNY

Row | Structure (SMILES) | growth inhibition [1] | inhibition [2] | inhibition [3] | growth inhibition [4] | outcome [5] | outcome [6] | outcome [7] | outcome [8]
1 | CNCCNCc1ccc(-c2ccc(-c3nc4ccc(F)cc4[nH]3)cc2)cc1 | 97% (active) | 30% | 4% | 98% (active) | inactive | inactive | inactive | inactive
2 | O=C(NCCCCN1CCC(C(c2ccccc2)c2ccccc2)CC1)c1ccc(NC(=O)c2ccc(Cl)cc2)cc1 | 47% | 12% | -2% | 100% (active) | inactive | inactive | inactive | inactive
3 | CCN(CC)CCN(Cc1ccc(-c2ccc(C(F)(F)F)cc2)cc1)C(=O)Cn1c(CCc2c(F)cccc2F)nc(=O)c2ccccc21 | 61% (active) | 36% | -3% | 102% (active) | inactive | inactive | inactive | inactive
4 | CC(=O)N1N=C(c2ccc(Cl)cc2)Sc2c1nc(-c1ccccc1)n2C(C)=O | 81% (active) | -3% | 3% | 105% (active) | inactive | inactive | inactive | inactive
5 | Oc1ccc(CCCNc2nc(NCc3cccc4ccccc34)nc(NC3CCNCC3)n2)cc1 | -3% | 8% | 1% | 91% (active) | inactive | inactive | inactive | inactive
6 | CCCNCc1ccc(-c2ccc(CN(CCOC)C(=O)c3cnc(C)cn3)cc2)nc1 | 14% | -3% | -4% | 81% (active) | inactive | inactive | inactive | inactive
7 | O=C(Nc1ccccc1C(F)(F)F)Nc1nn(Cc2c(F)cccc2Cl)cc1Br | 86% (active) | -15% | -8% | 100% (active) | inactive | inactive | inactive | inactive
8 | COc1ccc(NC(=O)c2ccc(Br)c(C)c2)cc1N1CCN(Cc2ccccc2)CC1 | 3% | -2% | 0% | 95% (active) | inactive | inactive | inactive | inactive
9 | NC1=NC(CCc2ccccc2)N(c2ccc(Cl)cc2)C(N)=N1 (stereo not drawn) | 20% | 2% | -5% | 94% (active) | inactive | inactive | inactive | inactive
10 | O=C(NCC1CCC(C(=O)NCCN2CCCCC2)CC1)c1ccc(O)c(-c2ccc(Cl)c(Cl)c2)c1 (stereo not drawn) | 22% | -5% | -1% | 91% (active) | inactive | inactive | inactive | inactive
11 | CC1(C)N=C(N)N=C(N)N1OCCc1ccc2ccccc2c1 | 95% (active) | 65% (active) | 3% | 96% (active) | inactive | inactive | inactive | inactive
12 | O=[N+]([O-])c1ccc2c(c1)c1ccccc1n2Cc1ccccc1O | 84% (active) | -2% | 0% | 93% (active) | inactive | inactive | inactive | inactive
13 | CC(C)c1ccc(S(=O)(=O)Nc2cccc(CCN3CCC(N4CCCCC4)CC3)c2)cc1 | 35% | 37% | 6% | 101% (active) | inactive | inactive | inactive | inactive
14 | COc1ccc(C=NNc2nc(-c3ccccc3)cc(=O)[nH]2)cc1OC | 93% (active) | 22% | 4% | 92% (active) | inactive | inactive | inactive | inactive
15 | O=C(Nc1ccc(-c2cccc(-c3nc4ccc(F)cc4[nH]3)c2)cc1)c1cnn2cccnc12 | 25% | 10% | -1% | 98% (active) | inactive | inactive | inactive | inactive
16 | CN(C)CCCNCc1ccc(-c2ccc(CNCCc3ccccc3)cc2)cc1 | 87% (active) | 61% (active) | 0% | 100% (active) | inactive | inactive | inactive | inactive
17 | CC(=O)Nc1ccc(C#Cc2ccc(-c3c(C)[nH]c(C)c(Cl)c3=O)cc2)cc1 | 78% (active) | -3% | -7% | 90% (active) | inactive | inactive | inactive | inactive
18 | COc1ccccc1CCNc1nc(C)cc(NCCC(=O)Nc2ccccc2)n1 | 24% | 7% | 0% | 101% (active) | inactive | inactive | inactive | inactive
19 | O=C(Cn1c(CCc2cccc(F)c2F)nc(=O)c2ccccc21)N(Cc1ccc(-c2ccc(C(F)(F)F)cc2)cc1)C1CCN(C2CCOCC2)CC1 | 76% (active) | 97% (active) | -2% | 101% (active) | inactive | inactive | inactive | inactive
20 | CCCC(CNC(=O)c1cc2c(Cl)cc(Cl)cc2[nH]1)CNc1cc(=O)c2ccccc2[nH]1 (stereo not drawn) | 94% (active) | 9% | -5% | 100% (active) | inactive | inactive | inactive | inactive
21 | COc1ccc(Br)cc1C1Nc2ccc3ccccc3c2C2=C1C(=O)CC(c1ccccc1)C2 (stereo not drawn) | 96% (active) | 25% | 4% | 101% (active) | inactive | inactive | inactive | inactive

Row | Structure (SMILES) | growth inhibition [1] | inhibition [2] | inhibition [3] | growth inhibition [4] | outcome [5] | outcome [6] | outcome [7] | outcome [8]
22 | Cc1cc(N(C)CCCN(C)C)nc(Nc2ccc(Cl)cc2)n1 | 79% (active) | 7% | 5% | 101% (active) | inactive | inactive | inactive | inactive
23 | COc1ccc2ncc(F)c(CCN3C[C@H](CNCc4ccc5oc(=O)ccc5c4)[C@H](O)C3)c2n1 | 6% | 18% | 3% | 89% (active) | inactive | inactive | inactive | inactive
24 | Cc1cc(Cl)ccc1NC(=O)NCCCCCN1CCC(c2c[nH]c3ccccc23)CC1 | 8% | 59% (active) | 0% | 91% (active) | inactive | inactive | inactive | inactive
25 | N#Cc1ccc(CN2CCC(Oc3ccc(NC(=O)c4ccco4)cc3Cl)C2)cc1 (stereo not drawn) | 95% (active) | 13% | -2% | 95% (active) | inactive | inactive | inactive | inactive
26 | CC(C)n1ncc2c3c(N)nc(N)nc3ccc21 | 6% | 64% (active) | -3% | 98% (active) | inactive | inactive | inactive | inactive
27 | Cc1cccc2[nH]c(-c3ccc(-c4cccc(NC(=O)C(C)CN(C)C)c4)s3)nc12 (stereo not drawn) | 69% (active) | 12% | 0% | 92% (active) | inactive | inactive | inactive | inactive
28 | Cc1cc(F)ccc1Nc1nc(N(C)c2ccccc2)c2cc(OCCN(C)C)ccc2n1 | 55% (active) | 37% | 3% | 94% (active) | inactive | inactive | inactive | inactive
29 | COc1cc([N+](=O)[O-])ccc1NC(=O)c1cc(Cl)ccc1O | 100% (active) | 92% (active) | 6% | 87% (active) | inactive | inactive | inactive | inactive
30 | O=C(Nc1cccc(-c2cccc(-c3nc4ccc(C(F)(F)F)cc4[nH]3)c2)c1)c1csnn1 | 37% | 45% | 3% | 99% (active) | inactive | inactive | inactive | inactive
31 | CNCc1ccc(-c2cccc(CNCc3ccc(-c4ccccc4)cc3)c2)c(C(=O)OC)c1 | 19% | 25% | 3% | 92% (active) | inactive | inactive | inactive | inactive
32 | COc1ccc2nccc([C@@H](O)CN3CCC(NC(=O)C(=Cc4ccc(C#N)cc4)c4ccc(-c5ccccc5)cc4)CC3)c2c1 | 84% (active) | 5% | -5% | 101% (active) | inactive | inactive | inactive | inactive
33 | CC(OC(=O)c1ccc(C(=O)NCC2CC2)cc1)C(C)(C)C (stereo not drawn) | 86% (active) | 10% | -3% | 93% (active) | inactive | inactive | inactive | inactive
34 | Cc1[nH]c2ccc(C#N)cc2c(=O)c1Br | 61% (active) | 2% | -1% | 91% (active) | inactive | inactive | inactive | inactive
35 | O=C(Nc1cccc(-c2nc3ccccc3[nH]2)c1)c1ccc(-c2cccc([N+](=O)[O-])c2)o1 | 28% | 22% | -1% | 93% (active) | inactive | inactive | inactive | inactive
36 | CN1CCN(CCCSc2ccc3c(c2)ncn3-c2cc(OCc3ccccc3C(F)(F)F)c(C(N)=O)s2)CC1 | 86% (active) | 28% | 8% | 101% (active) | inactive | inactive | inactive | inactive
37 | CC(CN(C)C)C(=O)Nc1cccc(-c2ccc(-c3nc4ccc(F)cc4[nH]3)s2)c1 (stereo not drawn) | 99% (active) | 3% | -6% | 100% (active) | inactive | inactive | inactive | inactive
38 | COc1c(C2CCN(CCCCNC(=O)c3ccc(-c4ccc(C#N)cc4)cc3)CC2)cc(Cl)c2c1CCCC2 | 59% (active) | 45% | 0% | 93% (active) | inactive | inactive | inactive | inactive
39 | Cc1ccoc1C(=O)Nc1cccc(-c2cccc(-c3nc4ccccc4[nH]3)c2)c1 | 20% | 43% | -2% | 85% (active) | inactive | inactive | inactive | inactive
40 | O=C(NCCCCN1CCC(c2ccc3c(c2OCCO)CCCC3)CC1)c1ccc(-c2ccc(C(F)(F)F)cc2)cc1 | 38% | 100% (active) | 6% | 98% (active) | inactive | inactive | inactive | inactive
41 | Cc1cccc2[nH]c(-c3cccc(-c4cccc(CNCCc5ccncc5)c4)c3)nc12 | 99% (active) | 20% | -2% | 101% (active) | inactive | inactive | inactive | inactive
